# Compounds with a hit are over-represented: about 12% of the library has one in this group of screens.
# PLK1 PBD inh = inhibitors of human PLK1 polo-box domain binding. P53350. Plk1 PBD binding of FITC phosphopeptide, fluorescence polarization. Potency, µM, for the others: max response, negative = inhibition, actives largely listed as inhibitors. actives 2.8% (n = 360,000); further: potency means the concentration at half of the fitted maximal effect; series mostly up to about 57 µM; on the % scale 0 is the no-effect control and ±100 the full control effect; nearly all actives have a fitted effect of over 65% in size
# Target sequence (P53350 whole entry, looked up, the tested form may be a part): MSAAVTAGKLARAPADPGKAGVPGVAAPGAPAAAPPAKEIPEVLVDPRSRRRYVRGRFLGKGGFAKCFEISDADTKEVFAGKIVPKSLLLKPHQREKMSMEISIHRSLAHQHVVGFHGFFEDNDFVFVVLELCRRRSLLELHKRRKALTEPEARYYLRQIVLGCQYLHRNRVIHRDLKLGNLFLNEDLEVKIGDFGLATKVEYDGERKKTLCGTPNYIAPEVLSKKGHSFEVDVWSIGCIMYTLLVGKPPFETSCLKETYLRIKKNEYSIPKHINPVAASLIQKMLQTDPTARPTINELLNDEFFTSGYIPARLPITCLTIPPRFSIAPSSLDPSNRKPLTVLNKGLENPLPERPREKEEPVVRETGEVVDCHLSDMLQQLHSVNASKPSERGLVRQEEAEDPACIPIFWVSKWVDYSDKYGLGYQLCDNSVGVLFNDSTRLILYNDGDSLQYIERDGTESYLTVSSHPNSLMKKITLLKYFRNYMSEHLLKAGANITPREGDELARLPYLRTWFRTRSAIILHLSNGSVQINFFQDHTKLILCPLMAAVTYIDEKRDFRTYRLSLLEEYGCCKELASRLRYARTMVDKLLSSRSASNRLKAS
# JMJD2A Tudor inh = blocks the human JMJD2A Tudor domain; O75164; AlphaScreen JMJD2A-Tudor / H3K4me3 peptide binding; Potency, µM (top dose mostly 114 µM), without a hit: at the top dose activity change, negative = inhibition, usual class: inhibitors; actives 4.4% (n = 390,000); AID 504339; further: potency means the concentration at half of the fitted maximal effect; on the % scale 0 is the no-effect control and ±100 the full control effect; nearly all actives have a fitted effect of over 50% in size
# HP1b chromo inh = HP1-beta chromodomain-methylated histone interaction inhibition. Potency, µM (titrated, usually from 114 µM), for the others: top-dose activity change, negative = inhibition, actives largely listed as inhibitors. AlphaScreen HP1-beta / biotin-H3K9me3 peptide binding. actives 0.56% (n = 390,000). AID 540317; further: potency means the concentration at half of the fitted maximal effect; nearly all actives have a fitted effect of over 70% in size
#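 HP1-beta protein (50 nM final) preincubated 30 min at room temperature with biotinylated H3(1-18)K9me3 peptide (50 nM) in PBS pH 7.4, 0.01% Tween-20, then compound added for 30 min. AlphaScreen streptavidin donor/nickel chelate acceptor beads (10 ug/mL final), 30 min dark, luminescence read.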
# G9a inh = G9a (human) methyltransferase inhibition | Q96KQ7 | G9a H3K9 monomethylation, AlphaScreen, 2 h | Potency, µM (series often up to 102 µM), without a hit: top-dose activity, negative = inhibition, most hits filed as inhibitors | actives 8.8% (n = 350,000) | AID 504332; further: potency means the concentration at half of the fitted maximal effect; on the % scale 0 is the no-effect control and ±100 the full control effect; nearly all actives have a fitted effect of over 75% in size
#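 AlphaScreen read-out: biotin-H3K9 peptide (500 nM) methylation by 20 nM enzyme with 20 uM SAM, 2 h at room temperature after 15 min compound preincubation; anti-monomethyl H3K9 antibody plus donor/acceptor beads, 10 min dark.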
# PI5P4K alpha inh = inhibitors of human PI5P4K alpha; PI5P4Kalpha enzyme, ADP-Glo luminescence, 60 min; stronger effect = lower value; AID 652105; max response, %; P48426; actives 1.2% (n = 330,000); active means max response of -50% or lower; inconclusive means between -30% and -50%; inactive means -30% or higher; further: value at the top dose of about 77 µM; on the % scale 0 is the no-effect control and ±100 the full control effect
#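 Luminescence from ADP-Glo served as readout of PI5P4Kalpha activity in a qHTS format. Reaction: enzyme, substrate, compound, ATP at 5 microM final, 60 min at RT.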
# BAZ2B inh = blocks human BAZ2B. Q9UIF8. AlphaScreen BAZ2B-H3K14Ac peptide displacement. Potency, µM (highest dose often 114 µM), without a hit: top-dose activity change, negative = inhibition, most hits filed as inhibitors. actives 4.4% (n = 360,000); further: potency means the concentration at half of the fitted maximal effect; on the % scale 0 is the no-effect control and ±100 the full control effect; nearly all actives have a fitted effect of over 60% in size
#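 AlphaScreen displacement of biotin-H3(5-23)K14Ac peptide (50 nM final) from BAZ2B (50 nM final) in PBS pH 7.4, 0.01% Tween-20; complex preformed 30 min RT, then compounds (top 110 uM) 30 min RT, beads 20 min dark.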
# * = called active by the depositor; u = inconclusive; x = not tested or not shown; [ ] = dose if it differs, or a comment. Unless noted, the call rests on the fitted dose curve; in most records, active means well fitted curve in the direction sought with a large enough effect; inconclusive means small, poorly fitted or top-dose-only effect, or another doubt; inactive means no such curve, though single readings can be large; an effect the other way counts as inactive or inconclusive.
SMILES,PLK1 PBD inh,JMJD2A Tudor inh,HP1b chromo inh,G9a inh,PI5P4K alpha inh,BAZ2B inh
COC(=O)[C@H]1C[C@@H]1[C@H](NC(=O)[C@H]1C[C@@H]1[C@H](NC(=O)OCc1ccccc1)c1ccccc1)c1ccccc1,-1%,-12%,27%,45µM*,-2,-2%
O=c1[nH]c(=S)[nH]c2nc(-c3ccccc3)cnc12,-20%,4%,33%,x,u,x
COc1cccc(CNCc2ccc(OC)c3ccccc23)c1OC,-1%,3.2µM*,40µM*,7%[2.33 µM],2,20µM*
CS(=O)(=O)c1ccc(Cl)c(NC(=O)COC(=O)CCN2C(=O)C3CC=CCC3C2=O)c1 (stereo unspecified),3%,1%,39%,x,-3,x
O=C(CSc1nccn1-c1ccccc1)Nc1nc2ccccc2s1,x,-22%,-11%[57 µM],-34%[59 µM],x,u
CCc1c(C)nc2nc(SCc3ccccc3)[nH]n2c1=O,-15%,-2%,66%,12%,5,2%
Cc1ccccc1C1CC(=O)Oc2ccc(O)cc21 (stereo unspecified),x,x,x,10µM*,x,x
COC(=O)c1ccc(-c2ccc(C(c3c(C)[nH][nH]c3=O)c3c(C)[nH][nH]c3=O)o2)cc1,12µM*,32µM*,-26%,1.4µM*,u,8.9µM*
CCCCCCn1cc(C(=O)O)c(=O)c2cc(F)c(N3CCN(C)CC3)cc21,-7%,-11%,7%,x,0,11%
N#Cc1nc(-c2ccc(COc3ccc(Cl)cc3)o2)oc1N1CCCCC1,x,u,-8%,3.2µM*,x,u
O=C(O)CN(CCO)CCN(CC(=O)O)CC(=O)O,x,x,x,17%,x,11%
COc1ccc(C2Nc3ccccc3C(=O)N2O)cc1OC (stereo unspecified),-6%,u,47%,10µM*,-2,-23%
COc1ccc(CN(CCNC(=O)CCCCC(=O)NCCN(Cc2ccc(OC)cc2)C(C)C)C(C)C)cc1,-9%,-21%,19%,x,0,x
N#CC1=C(N)Oc2cc(O)c(Cl)cc2C1c1cccnc1 (stereo unspecified),-28%,-11%,2%,32µM*,-52*,-14%
COc1cc(Cl)c(C)cc1Nc1c2c(nc3ccccc13)CCC2,x,-27%,13%,-30%[59 µM],x,-17%
Cc1c(C(=O)NCc2ccc(F)cc2)oc2ccc(S(=O)(=O)N3CCOCC3)cc12,-2%,4%,16%,2%,-9,6%
Oc1ccc(NCc2ccc(OCc3ccccc3Cl)cc2)cc1,x,50µM*,u,3.2µM*,x,u
CCOc1ccc(C2C(C(=O)OC)=CN(C(C)c3ccccc3)C=C2C(=O)OC)cc1 (stereo unspecified),-6%,77%,105%,220%,8,82%
COc1ccccc1CCNC(=O)Cc1c(C)c2c(cc(C)c3c(C)coc32)oc1=O,x,-26%,15%,-28%[59 µM],x,0%
CCCCCNC(=O)CCn1c(=O)[nH]c2ccccc2c1=O,x,-7%,8%,3%[59 µM],x,-5%
Cc1ccc(Cl)c2c1NC(=O)C2(O)CC(=O)c1ccccc1O (stereo unspecified),2%,5%,19%,14µM*,1,-13%
Cc1cccc(C(=O)Nc2onc(C)c2C#N)c1,0%,89µM*,0%,x,-18,u
COc1ccc(OCCC(=O)NCCN2CCOCC2)cc1,-1%,-18%,24%,56µM*,1,-13%
Cc1ccc(NCCC(=O)c2cccc([N+](=O)[O-])c2)c(C)c1,u,32µM*,u,u,x,28µM*
S=c1nc[nH]c2c1ncn2-c1ccc(Cl)cc1,6µM*,50µM*,u,x,u,x
SMILES,PLK1 PBD inh,JMJD2A Tudor inh,HP1b chromo inh,G9a inh,PI5P4K alpha inh,BAZ2B inh
COC(=O)c1ccc([C@@H]2Nc3c(cccc3C(F)(F)F)[C@@H]3C=CC[C@@H]32)cc1,x,26%,123%,47%[59 µM],x,62%
O=C(NCCN1CCC(n2c(=O)[nH]c3ccccc32)CC1)c1ccccc1C(F)(F)F,-5%,x,x,x,-1,x
O=C(Nc1nnc([C@@H]2C[C@H](O)[C@@H](CO)O2)s1)Nc1cccc2c1CCCC2,-5%,x,x,x,0,x
Cc1cc(O)c(C(C)C)cc1N=Cc1cc([N+](=O)[O-])ccc1O,-17%,-21%,15%,x,-23,-11%
CSc1nnc(C(C)(C)C)c(=O)n1/N=C/c1ccc(Cl)cc1,1%,-22%,40%,2%,0,1%
O=C(Nc1nnc(-c2ccncc2)o1)c1ccc(Br)s1,-1%,u,33%,-26%,u,71µM*
COc1ccc(-n2cccc2/C=C/[N+](=O)[O-])cc1,27µM*,45µM*,45µM*,40µM*,u,35µM*
Cn1c2c(c(=O)n(C)c1=O)C(c1ccc(F)cc1)C(C#N)=C(N)O2 (stereo unspecified),u,-7%,20%,45µM*,-6,-15%
Cn1c2ccccc2c2nnc(SCCOc3ccccc3)nc21,x,-4%,78%,x,x,x
COc1ccccc1NC(=O)C(Cc1ccccc1)NS(=O)(=O)c1ccc2c(c1)CCN2C(C)=O (stereo unspecified),x,-12%,14%,-9%[59 µM],x,x
CN(C)S(=O)(=O)c1ccc(C(=O)Nc2c(C(=O)Nc3ccc(F)cc3)oc3ccccc23)cc1,x,-10%,29%,-28%[59 µM],x,-14%
S=C(c1ccc2c(c1)OCO2)N1CCCCCC1,-16%,-15%,9%,50µM*,x,3%
Cn1c(=O)c2c(nc(CN3CCN(C(=O)c4ccco4)CC3)n2Cc2ccc(Cl)cc2)n(C)c1=O,-10%,7%,27%,50µM*,1,u
CCOC(=O)CON1C(=O)C(=O)N(OCC(=O)OCC)[C@H]2CCCC[C@H]21,4%,3%,24%,u,0,3%
Cc1ccc(NC(=O)CSc2nnc(-c3cc4occc4n3C)n2-c2ccccc2C)c(C)c1,x,u,5%,u,x,u
O=C(CNC(=O)c1ccccc1)Sc1ccccc1,4.7µM*,10%,89%,x,-3,x
O=C(C1=C(c2ccccc2)C(=O)c2ccccc2C1=O)c1ccccc1,-7%,22µM*,u,35µM*,5,13µM*
CCOc1ccccc1-n1c(C)cc(C=O)c1C,0%,-31%,-2%,25%[12.7 µM],0,-32%
CCOc1ccc(CCNC(=O)c2nn(-c3ccc(OC)cc3)c(=O)c3c2c2ccccc2n3C)cc1OCC,x,-20%,16%,8%[59 µM],x,x
CC1=Nc2ccccc2/C1=C\c1sc(Nc2ccc(C)cc2)nc1O,6%,-22%,6%,7%[59 µM],-66*,u
Cc1ccc(S(=O)(=O)N2CCN(c3ccc([N+](=O)[O-])c(NCCN4CCOCC4)c3)CC2)cc1,8%,u,-7%,u,3,-33%
COc1ccc(/C=C2\SC(=Nc3ccccc3Cl)NC2=O)c(OC)c1,u,x,x,x,-20,x

# Bioassay records (PubChem BioAssay)
